# Data as given in PubChem BioAssay.
# Active and inactive are the calls of the source.
# Assays:
# [1] = binders of probe aFSTL3 on microarray, primary screen, stem cell growth factor project, biochemical, small-molecule microarray, fluorescence 635/667 (AID 1064); settings: higher = more signal;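 note: measures binding of the biotinylated anti-FSTL3 antibody to printed compounds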
# [2] = binders from COS7 lysate, DM2A8 probe, primary screen, torsin A project, cell lysate, small-molecule microarray, fluorescence 635/667 (AID 1065); settings: higher = more signal, COS7 lysate expressing mutant human TOR1A
# [3] = binders of probe aFGF2 on microarray, primary screen, stem cell growth factor project, biochemical, small-molecule microarray, fluorescence 635/667 (AID 1067); settings: higher = more signal;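 note: measures binding of biotinylated aFGF2 protein to printed compounds on slides; z-score merges feature fluorescence and signal-to-noise across triplicate slides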
# [4] = binders of probe aFGF10 on microarray, primary screen, stem cell growth factor project, biochemical, small-molecule microarray, fluorescence 635/667 (AID 1071); settings: higher = more signal;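 note: score merges 667 nm spot intensity and signal to noise from triplicate slides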
# [5] = biological target: Neurogenic locus notch homolog protein 2 (Homo sapiens) (UniProt Q04721); test: Notch2 binders on small-molecule microarrays, primary screen, biochemical, small-molecule microarray, 635 nm fluorescence, stem cell growth factors (AID 1073); settings: Notch2 binding, higher = more signal
# [6] = biological target: Pro-neuregulin-1, membrane-bound isoform (Homo sapiens) (UniProt Q02297); test: NRG1 binders on small-molecule microarrays, primary screen, psychiatric disease protein project, biochemical, small-molecule microarray, fluorescence 635/667 (AID 1075); settings: NRG1 binding, 635 nm fluorescence, higher = more signal;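 note: score combines 667 nm spot fluorescence with signal to noise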
# Sequence of Pro-neuregulin-1, membrane-bound isoform (Homo sapiens) (Q02297 whole entry, looked up, the tested form may be a part, canonical isoform): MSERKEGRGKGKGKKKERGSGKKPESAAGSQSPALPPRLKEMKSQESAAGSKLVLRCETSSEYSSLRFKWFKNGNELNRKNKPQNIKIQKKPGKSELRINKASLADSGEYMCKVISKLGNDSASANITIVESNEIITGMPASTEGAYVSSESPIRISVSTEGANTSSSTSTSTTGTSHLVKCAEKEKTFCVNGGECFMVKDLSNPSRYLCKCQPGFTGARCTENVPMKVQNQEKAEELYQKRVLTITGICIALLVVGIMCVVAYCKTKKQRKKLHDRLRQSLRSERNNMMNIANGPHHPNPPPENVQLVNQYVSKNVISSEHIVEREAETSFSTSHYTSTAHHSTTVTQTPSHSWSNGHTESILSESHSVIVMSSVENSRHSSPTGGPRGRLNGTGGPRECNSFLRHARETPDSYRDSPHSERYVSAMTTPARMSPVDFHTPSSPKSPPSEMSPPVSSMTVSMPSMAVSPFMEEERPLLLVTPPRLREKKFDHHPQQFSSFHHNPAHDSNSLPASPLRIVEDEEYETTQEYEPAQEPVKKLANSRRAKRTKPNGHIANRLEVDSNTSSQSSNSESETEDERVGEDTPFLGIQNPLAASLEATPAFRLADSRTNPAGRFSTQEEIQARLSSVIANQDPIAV
# [7] = test system: Neuregulin-1 EGF-like domain; test: binders of neuregulin-1 EGF-like domain, primary screen, biochemical, small-molecule microarray, 635 nm fluorescence (AID 1081); settings: small-molecule microarray binding, higher = more signal;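 note: binding of the protein to compounds printed on small-molecule microarray slides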
# [8] = FRG1 promoter luciferase signal modulators, primary screen, FRG1 inhibition for FSHD, cell-based, C2C12 myotubes, firefly/Renilla luciferase, luminescence (AID 1084); settings: higher = more signal, called active from +8 up or from −8 down
# [9] = binders of probe aFST on microarray, primary screen, stem cell growth factor project, biochemical, small-molecule microarray, fluorescence 635/667 (AID 1086); settings: higher = more signal;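 note: score merges 667 nm fluorescence with signal-to-noise of each printed compound spot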
# [10] = binders of probe aHhip on microarray, primary screen, stem cell growth factor project, biochemical, small-molecule microarray, fluorescence 635/667 (AID 1087); settings: higher = more signal;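 note: score merges spot fluorescence at 667nm with spot signal to noise ratio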
# [11] = test system: PRMT1 (protein arginine N-methyltransferase 1); test: PRMT1 binders on small-molecule microarrays, primary screen, biochemical, small-molecule microarray, 635 nm fluorescence (AID 1088); settings: small-molecule microarray binding, higher = more signal;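 note: binding of Prmt1 protein to compounds spotted on small-molecule microarray slides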
# [12] = yeast growth modulation, basal conditions, primary screen, YJM789 clinical isolate, OD600, 24 h (AID 1089);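 note: growth of clinical yeast isolate S. cerevisiae YJM 789 seeded 1000 cells per well; test concentration not given here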; settings: S. cerevisiae YJM789 growth, higher = more signal, called active from +8 up or from −8 down
# [13] = fission yeast growth modulation, primary screen, strain 972, OD600, 24 h, no modulator (AID 1090);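 note: basal condition with compound alone and no growth modifier present; test concentration not given here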; settings: S. pombe 972 growth, higher = more signal, called active from +8 up or from −8 down
# [14] = S. cerevisiae growth modulation with rapamycin, primary screen, strain BY4716, OD600, 96 h (AID 1091); settings: higher = more signal, called active from +8 up or from −8 down; note: test concentration not given here
# [15] = biological target: Torsin-1A-interacting protein 2 (Homo sapiens) (UniProt Q8NFQ8); test: LULL1 binders on small-molecule microarray, primary screen, cell lysate, human LULL1 lysate, 635/667 nm fluorescence (AID 1092); settings: hLULL1 lysate binding, 635 nm fluorescence, higher = more signal;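 note: probe is lysate of COS7 cells overexpressing human LULL1; score merges per-feature 667 nm fluorescence with signal-to-noise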
# Sequence of Torsin-1A-interacting protein 2 (Homo sapiens) (Q8NFQ8 whole entry, looked up): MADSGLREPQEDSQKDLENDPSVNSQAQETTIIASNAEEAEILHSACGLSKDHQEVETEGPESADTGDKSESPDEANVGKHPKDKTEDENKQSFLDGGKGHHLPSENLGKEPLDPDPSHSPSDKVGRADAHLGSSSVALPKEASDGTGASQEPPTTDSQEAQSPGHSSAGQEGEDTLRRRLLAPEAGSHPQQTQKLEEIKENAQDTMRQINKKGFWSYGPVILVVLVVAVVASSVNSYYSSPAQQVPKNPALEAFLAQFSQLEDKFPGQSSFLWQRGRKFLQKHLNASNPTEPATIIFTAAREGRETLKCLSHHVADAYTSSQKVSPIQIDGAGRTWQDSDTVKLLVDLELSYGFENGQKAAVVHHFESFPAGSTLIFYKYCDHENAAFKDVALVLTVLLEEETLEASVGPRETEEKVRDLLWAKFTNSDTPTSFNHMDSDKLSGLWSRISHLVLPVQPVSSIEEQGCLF
# [16] = E. coli growth modulation, two-sided OD650, primary screen, E. coli filamentation project, strain DRC41, 24 h (AID 1093); settings: OD650, 24 h, higher = more signal, called active from +8 up or from −8 down;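 note: MC1000 strain lacking acrAB efflux and sulA so SOS filamentation is blocked; test concentration not given here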
# [17] = small-molecule microarray binders of probe aLefty2, primary screen, biochemical, biotinylated probe, 635/667 nm fluorescence (AID 1094); settings: higher = more signal;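 note: score merges spot fluorescence near 667 nm with spot signal-to-noise ratio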
# [18] = test system: Noggin (protein binding on small-molecule microarray); test: Noggin binders on small-molecule microarray, primary screen, biochemical, 635/667 nm fluorescence (AID 1095); settings: 635 nm fluorescence, higher = more signal;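 note: score merges 667 nm feature fluorescence with signal to noise over triplicate slides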
# [19] = biological target: Neurogenic locus notch homolog protein 3 (Homo sapiens) (UniProt Q9UM47); test: NOTCH3 binders on small-molecule microarray, primary screen, biochemical, 635/667 nm fluorescence (AID 1096); settings: NOTCH3 binding, 635 nm fluorescence, higher = more signal
# Sequence of Neurogenic locus notch homolog protein 3 (Homo sapiens) (Q9UM47 whole entry, looked up): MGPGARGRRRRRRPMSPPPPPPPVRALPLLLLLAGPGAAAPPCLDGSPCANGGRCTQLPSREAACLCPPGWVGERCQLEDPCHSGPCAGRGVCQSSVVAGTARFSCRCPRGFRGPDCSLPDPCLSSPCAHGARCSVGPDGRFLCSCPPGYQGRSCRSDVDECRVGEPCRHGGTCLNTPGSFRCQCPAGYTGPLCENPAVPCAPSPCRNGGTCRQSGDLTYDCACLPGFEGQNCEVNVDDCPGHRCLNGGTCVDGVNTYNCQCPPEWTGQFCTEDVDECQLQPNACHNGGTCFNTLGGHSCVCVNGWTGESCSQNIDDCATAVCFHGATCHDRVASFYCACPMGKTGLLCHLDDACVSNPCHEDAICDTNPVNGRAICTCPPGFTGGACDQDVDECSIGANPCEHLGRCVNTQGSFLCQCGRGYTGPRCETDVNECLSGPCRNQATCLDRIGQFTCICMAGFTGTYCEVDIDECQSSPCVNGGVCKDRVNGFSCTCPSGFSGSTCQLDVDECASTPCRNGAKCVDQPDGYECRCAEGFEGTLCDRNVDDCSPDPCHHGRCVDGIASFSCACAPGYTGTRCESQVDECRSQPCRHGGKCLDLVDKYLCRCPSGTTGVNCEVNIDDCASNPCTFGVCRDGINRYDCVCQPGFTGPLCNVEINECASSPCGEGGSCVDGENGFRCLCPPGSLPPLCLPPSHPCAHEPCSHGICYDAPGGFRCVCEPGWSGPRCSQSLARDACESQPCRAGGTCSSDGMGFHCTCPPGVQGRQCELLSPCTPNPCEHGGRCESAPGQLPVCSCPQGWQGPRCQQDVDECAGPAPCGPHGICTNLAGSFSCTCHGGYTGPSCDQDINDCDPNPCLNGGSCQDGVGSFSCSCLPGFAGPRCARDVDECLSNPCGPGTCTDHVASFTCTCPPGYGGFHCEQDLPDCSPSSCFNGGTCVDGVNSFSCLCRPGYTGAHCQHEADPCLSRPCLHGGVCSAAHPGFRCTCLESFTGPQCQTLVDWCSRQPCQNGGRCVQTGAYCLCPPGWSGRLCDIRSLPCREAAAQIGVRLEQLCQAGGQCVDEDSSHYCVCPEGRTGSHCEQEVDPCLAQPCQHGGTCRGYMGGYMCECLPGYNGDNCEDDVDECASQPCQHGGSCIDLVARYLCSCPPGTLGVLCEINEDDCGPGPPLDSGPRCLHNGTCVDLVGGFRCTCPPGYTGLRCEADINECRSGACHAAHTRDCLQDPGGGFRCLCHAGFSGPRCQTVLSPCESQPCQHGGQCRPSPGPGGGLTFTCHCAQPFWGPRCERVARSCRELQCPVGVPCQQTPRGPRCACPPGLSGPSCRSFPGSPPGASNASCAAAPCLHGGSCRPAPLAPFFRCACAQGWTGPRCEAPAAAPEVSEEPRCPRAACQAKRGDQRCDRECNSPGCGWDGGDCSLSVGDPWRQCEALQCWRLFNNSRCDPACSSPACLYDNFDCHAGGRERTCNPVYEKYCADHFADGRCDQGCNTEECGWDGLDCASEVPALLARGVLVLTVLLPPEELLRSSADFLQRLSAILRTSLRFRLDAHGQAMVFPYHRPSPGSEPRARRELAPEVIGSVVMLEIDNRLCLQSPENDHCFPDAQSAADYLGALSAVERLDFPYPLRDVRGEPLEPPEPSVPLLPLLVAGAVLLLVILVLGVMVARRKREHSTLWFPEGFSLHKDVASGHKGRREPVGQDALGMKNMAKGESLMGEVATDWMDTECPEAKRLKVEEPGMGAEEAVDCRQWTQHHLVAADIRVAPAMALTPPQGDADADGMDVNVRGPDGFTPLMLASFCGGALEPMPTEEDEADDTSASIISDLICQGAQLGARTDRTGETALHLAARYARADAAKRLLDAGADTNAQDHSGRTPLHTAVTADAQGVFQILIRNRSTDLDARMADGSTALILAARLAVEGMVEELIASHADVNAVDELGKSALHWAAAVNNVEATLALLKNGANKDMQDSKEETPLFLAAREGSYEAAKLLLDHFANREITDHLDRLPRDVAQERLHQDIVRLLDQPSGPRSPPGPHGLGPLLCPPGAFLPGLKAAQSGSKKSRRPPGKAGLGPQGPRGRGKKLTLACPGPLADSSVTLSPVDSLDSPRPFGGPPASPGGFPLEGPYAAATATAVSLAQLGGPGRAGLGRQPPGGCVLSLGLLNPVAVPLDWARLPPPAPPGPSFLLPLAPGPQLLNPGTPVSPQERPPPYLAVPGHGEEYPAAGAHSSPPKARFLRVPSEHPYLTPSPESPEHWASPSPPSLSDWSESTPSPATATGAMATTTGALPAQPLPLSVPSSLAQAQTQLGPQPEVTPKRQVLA
# [20] = small-molecule microarray binders of probe aEGFR, primary screen, biochemical, biotinylated probe, 635/667 nm fluorescence (AID 1097); settings: higher = more signal;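 note: probe is a biotinylated anti-EGFR antibody binding compounds printed on slides; score combines fluorescence near 667 nm and signal to noise of each spot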
Structure (SMILES),composite z-score [1],composite z-score [2],composite z-score [3],composite z-score [4],composite z-score [5],composite z-score [6],composite z-score [7],z-score [8],composite z-score [9],composite z-score [10],composite z-score [11],z-score [12],z-score [13],z-score [14],composite z-score [15],z-score [16],composite z-score [17],composite z-score [18],composite z-score [19],composite z-score [20]
N#Cc1ccc(C(O)C2C=CC3C(=O)NC(=O)C3N2Nc2ccc(Cl)cc2Cl)cc1 (stereo not given),-0.0161,-0.0803,-0.101,0.116,1.45,1.82,0.649,1.79 (inactive),0.119,-0.146,0.156,-2.93 (inactive),-0.615 (inactive),0.448 (inactive),3.39,-0.343 (inactive),0.103,-0.185,0.559,-0.0594
O=C1O[C@H](c2ccccc2)[C@H](c2ccccc2)N2[C@H]1[C@@H](C(=O)N1CCN(c3ncccn3)CC1)[C@]1(C(=O)Nc3ccc(C#CCCO)cc31)[C@H]2c1ccc(O)cc1,-0.153,-0.162,0.0033,0.597,1.01,1.71,0.979,1.34 (inactive),0.0354,0.0373,0.738,0.515 (inactive),-0.443 (inactive),1.18 (inactive),2.92,-0.778 (inactive),-0.0784,0.283,0.504,-0.004
NC(=O)N1C(=O)C2C(C1=O)C1C=C(CCCO)C2C(c2ccc(CN3CCCC3)cc2)N1Cc1sc2ccccc2c1Cl (stereo not given),-0.161,0.224,-0.0867,0.0718,0.0517,0.0965,0.834,-0.824 (inactive),-0.835,-0.323,0.634,-0.75 (inactive),-0.399 (inactive),-1.27 (inactive),1.97,0.465 (inactive),-0.208,-0.275,-0.348,-0.112
CCC(CC)C(O)C1C=CC2C(=O)N(c3ccccc3)C(=O)C2N1Nc1ccccc1F (stereo not given),-0.226,1.01,-0.0222,0.715,1.48,1.29,1.38,-0.556 (inactive),1,0.0373,0.203,0.175 (inactive),0.44 (inactive),-0.0875 (inactive),3.23,-0.636 (inactive),0.172,-0.19,0.78,-0.04
CN1C(=O)C2C(C3CC3)C=C3CN(Cc4cccc(Cl)c4)[C@@H]([C@@H](O)Cc4ccccc4)C3C2C1=O (stereo not given in full),-0.357,0.268,-0.229,0.0719,0.999,1.03,1.23,-1.31 (inactive),-0.156,0.0854,1.57,0.347 (inactive),-1.87 (inactive),-0.539 (inactive),2.94,1.71 (inactive),-0.126,1.23,1.15,-0.0679
CCOC(=O)C[C@H]1[C@H](OC(=O)c2ccccc2-c2ccccc2)[C@@H](NC(=O)C2CCCCC2)c2cc(OCCCO)ccc2N1C(=O)c1ccc2ccccc2n1,-0.484,0.0817,-0.0594,0.53,0.813,0.388,0.825,0.396 (inactive),0.512,-0.0296,1.39,0.362 (inactive),0.233 (inactive),0.495 (inactive),1.34,-1.06 (inactive),0.0569,0.431,0.89,0.0754
COCCOC(=O)N1C(=O)[C@@]2(c3ccccc31)[C@H](c1ccc(O)cc1)N1[C@H](c3ccccc3)[C@H](c3ccccc3)OC(=O)[C@H]1[C@@H]2C(=O)N1CCCCCCC1,3.84,1.88,0.949,0.802,1.07,2.5,1.29,-3.25 (inactive),3.5,3.27,1.55,-0.322 (inactive),0.621 (inactive),0.929 (inactive),3.9,0.178 (inactive),1.76,1.98,1.02,1.26
C=C(/C(=C/C[C@@H](OC(C)=O)c1cccc(OCCO)c1)c1cnc2ccccc2c1)C(C)C,-0.121,0.197,-0.0242,0.76,0.693,0.41,1.08,2 (inactive),0.0752,-0.0645,1.55,0.0631 (inactive),-0.396 (inactive),-0.28 (inactive),0.77,0.974 (inactive),-0.207,2.09,0.801,-0.139
CCOC(=O)C1=CC[C@@H](c2ccccc2)N(S(=O)(=O)c2ccc(C)cc2)[C@H]1c1ccccc1I,-0.312,0.215,0.162,0.571,1.48,1.05,1.12,-2.08 (inactive),1.92,0.0662,0.98,-0.323 (inactive),0.666 (inactive),0.607 (inactive),2.63,-0.162 (inactive),0.52,0.22,1.06,0.0321
CC1CC/C=C\[C@H]2OC34C=CCN(c5ccc(Cl)cc5)C(=O)[C@H]3N(CCCCCCO)C(=O)[C@]4(C)C2C(=O)O1 (stereo not given in full),-0.147,-0.965,-0.176,-0.219,-0.705,0.639,1.52,0.975 (inactive),-0.56,-0.204,-0.106,-0.0412 (inactive),-0.884 (inactive),0.187 (inactive),0.995,0.206 (inactive),-0.233,-0.914,-0.277,-0.314
CC(C)NC(=O)[C@@H]1c2ccccc2C(=O)N(Cc2ccccc2C(F)(F)F)[C@H]1c1ccc(CO)cc1,-0.804,0.313,0.0553,-0.0635,-0.409,-0.774,0.837,-1.26 (inactive),0.618,-0.668,-0.123,-0.202 (inactive),0.163 (inactive),-1.04 (inactive),2.36,-0.327 (inactive),-0.241,-0.238,0.0828,0.668
CC1CC/C=C\[C@H]2OC34C=CCN(c5ccc6ccccc6c5)C(=O)[C@H]3N(C(C)CO)C(=O)[C@@H]4C2C(=O)O1 (stereo not given in full),0.018,-1.51,-0.178,-0.489,-0.858,-0.318,-0.0133,1.14 (inactive),-0.187,-0.0994,0.541,0.612 (inactive),-0.197 (inactive),0.407 (inactive),-0.172,-0.312 (inactive),-0.244,-1.1,-0.0196,-0.252
C=CCC(OC(C)=O)[C@@H]1[C@@H](N(Cc2ccc(-c3cccc(C(F)(F)F)c3)o2)C(=O)c2ccc(-c3ccccc3)cc2)c2cc(OCCCO)ccc2N1C(=O)c1ccc2ccccc2c1 (stereo not given in full),-0.071,-0.651,-0.105,-0.117,0.311,-0.0973,-0.373,-0.274 (inactive),0.543,-0.0618,-1.39,0.729 (inactive),1.16 (inactive),0.136 (inactive),0.254,-0.28 (inactive),-0.0485,0.28,0.461,-0.0828
C=CC[C@]1(C(=O)NCC(O)CO)COC(c2ccc(OCCCO)cc2)=N1 (stereo not given in full),1.3,1.29,0.0163,-0.0216,-0.888,0.0498,0.99,1.14 (inactive),0.0371,-0.141,-0.726,0.26 (inactive),0.691 (inactive),0.959 (inactive),2.15,-0.363 (inactive),0.479,-0.415,-1.35,0.0444
CC(=O)c1ccc(C(O)C2C=CC3C(=O)N(c4ccccc4)C(=O)C3N2Nc2ccc(C(C)C)cc2)cc1 (stereo not given),0.305,-0.152,-0.0226,0.897,1.37,1.55,1.09,0.59 (inactive),1.51,-0.106,1.08,1.24 (inactive),1.55 (inactive),-0.0304 (inactive),2.24,-0.541 (inactive),0.136,0.101,1.07,0.187
O=C(NCCN1CCOCC1)[C@@H]1c2ccccc2C(=O)N(Cc2ccccc2C(F)(F)F)[C@H]1c1ccc(CO)cc1,-1.15,-0.438,-0.319,-0.613,-1.2,0.875,-0.755,-1.79 (inactive),0.48,-0.504,1.56,-0.451 (inactive),-0.539 (inactive),-0.705 (inactive),1.81,0.75 (inactive),-0.525,-0.982,-0.842,-0.403
COc1ccc(C(=O)Nc2ccc3c(c2)[C@@]2(O[C@H](CCO)[C@@H]([Si](C)(C)c4ccc(OC)cc4)[C@@H]2C)C(=O)N3Cc2ccccc2)cc1,-0.122,0.143,-0.0333,-0.0652,0.562,0.929,1.07,-3.68 (inactive),0.154,0.2,1.28,-0.0565 (inactive),-4.96 (inactive),2.7 (inactive),1.94,0.629 (inactive),-0.0124,1.32,0.742,-0.0828
CCCC=C(CCC)[C@@H](NC(=O)c1ccc(C(F)(F)F)cc1)c1ccc(C(F)(F)F)cc1,0.625,0.629,0.171,0.669,1.57,1.82,0.588,-4.76 (inactive),1.04,-0.0965,1.41,1.13 (inactive),1.17 (inactive),1.23 (inactive),3.26,-0.35 (inactive),0.315,-0.0005,1.11,0.208
